# Laboratory results from PubChem BioAssay AID2284059 (EPA ToxCast).
# Activity calls are given as the source filed them. Rule for the calls: active = hit-call score of the fitted dose curve at least 0.9, where 1 is the maximum; inactive = score below 0.9.
# Target: CYP2E1, CYP2E1 (gene 1571) (UniProt P05181)
# Experiment: ERF_FR_ADME_hCYP2E1: Eurofins (ERF) CYP450-related Enzyme Activity (ADME) Assay for CYP2E1
# Procedure: ERF_FR_ADME_hCYP2E1 is a biochemical, single-readout assay that uses extracted gene-proteins in a cell-free assay. Measurements were taken 0.16 hour after chemical dosing in a 96-well plate. See CYP2E1 inhibition (recombinant, EC substrate).ERF_FR_ADME_hCYP2E1 is an assay component calculated from the ERF_FR_ADME_hCYP2E1 assay. It is designed to measure enzyme activity using a type of enzyme reporter as detected by peak area response of 6-hydroxychlorzoxazone with HPLC-MS/MS technology.Data from the assay component ERF_FR_ADME_hCYP2E1 was analyzed at the assay endpoint, ERF_FR_ADME_hCYP2E1, in the positive analysis fitting direction relative to acetonitrile as the negative control and baseline of activity. Using a type of enzyme reporter, loss-of-signal activity can be used to understand changes in enzymatic activity as they relate to gene CYP2E1. To generalize the intended target to other relatable targets, this assay endpoint is annotated to the cyp intended target family, where the subfamily is steroidogenesis-related.
# Assay is performed using 20 uM chlorzoxazone, cells are pre-incubated for 5 minutes, and then 10 minutes incubation with NADPH at 37C.
# Sequence of CYP2E1, CYP2E1 (gene 1571) (P05181 whole entry, looked up): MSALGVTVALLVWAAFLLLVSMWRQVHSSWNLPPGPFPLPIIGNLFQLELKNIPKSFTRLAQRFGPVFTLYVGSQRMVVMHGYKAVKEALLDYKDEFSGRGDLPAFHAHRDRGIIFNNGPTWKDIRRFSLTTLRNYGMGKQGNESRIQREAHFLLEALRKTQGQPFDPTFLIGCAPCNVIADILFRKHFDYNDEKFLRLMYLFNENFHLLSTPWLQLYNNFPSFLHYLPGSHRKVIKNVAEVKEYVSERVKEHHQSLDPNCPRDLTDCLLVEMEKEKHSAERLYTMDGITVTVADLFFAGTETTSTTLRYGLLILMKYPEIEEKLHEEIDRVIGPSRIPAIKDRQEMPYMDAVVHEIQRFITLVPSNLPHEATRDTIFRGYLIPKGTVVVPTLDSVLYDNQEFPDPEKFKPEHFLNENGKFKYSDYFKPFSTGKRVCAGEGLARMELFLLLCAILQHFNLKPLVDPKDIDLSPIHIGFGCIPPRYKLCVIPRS
row,Structure (SMILES),AC50
1,O=C(/C=C/c1ccc(O)cc1)CC(=O)/C=C/c1ccc(O)cc1,1.15 µM (active)
2,COc1cc(/C=C/C(=O)CC(=O)/C=C/c2ccc(O)c(OC)c2)ccc1O,1.08 µM (active)
3,COc1cc(CCC(=O)CC(=O)CCc2ccc(O)c(OC)c2)ccc1O,1.24 µM (active)
